Bioassay records as filed in PubChem.
PME-1 primary: blocks human protein phosphatase methylesterase 1 | recombinant PME-1, FP-Rh probe fluorescence polarization | inhibition, % at 5.9 µM | 320,000 tested, 0.53% active | Q9Y570;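 active means inhibition above the campaign mean of all compounds plus 3 SD, cut at about 26% in these data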;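 further: competitive labeling of PME-1 active site by serine hydrolase directed probe; inhibitors block probe labeling so polarization falls and inhibition rises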
PAFAH1B2 FP inh: PAFAH1B2 (human) inhibition; P68402; recombinant PAFAH1B2, FP-rhodamine activity probe, fluorescence polarization; inhibition, % at 3.39 µM; 340,000 tested, 1.2% active;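 active means inhibition above the mean of all tested compounds plus 3 SD, cut at about 24% in these data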
Fam108B counter: Fam108B inhibition, counter-screen for RBBP9 inhibitors | recombinant Fam108B, FP-Rh probe fluorescence polarization | inhibition, % at 9.51 µM | 300,000 tested, 0.33% active;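 active means inhibition above the screen mean inhibition plus 3 SD, computed separately per campaign, cut at about 18% in these data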;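 further: inhibitors lower polarization as less probe binds the enzyme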
PAFAH2 inh: inhibitors of human PAFAH2. recombinant PAFAH2, FP-rhodamine activity probe, fluorescence polarization. AID 492956. Q99487. 340,000 tested, 0.99% active. inhibition, % at 3.39 µM;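 active means inhibition above the mean over all tested compounds plus 3 SD, cut at about 30% in these data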;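 further: inhibitors block probe labeling of enzyme so polarization drops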
PAFAH1B3 inh: blocks human PAF acetylhydrolase 1B catalytic subunit 3 | Q15102 | recombinant PAFAH1B3, FP-rhodamine probe, fluorescence polarization | inhibition, % at 3.39 µM | 340,000 tested, 0.28% active;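 active means inhibition above the screen-wide average of all tested compounds plus 3 SD, cut at about 25% in these data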
pPAFAH FP inh: inhibitors of human plasma PAF acetylhydrolase (pPAFAH). Q13093. inhibition, % at 3.39 µM. 330,000 tested, 1.5% active. recombinant pPAFAH, FP-rhodamine probe fluorescence polarization. AID 463082;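 active means inhibition above the mean inhibition across the screen plus 3 SD, cut at about 25% in these data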;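 further: inhibitors block binding of the rhodamine activity-based probe so polarization drops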
Target sequence (Q13093 whole entry, looked up): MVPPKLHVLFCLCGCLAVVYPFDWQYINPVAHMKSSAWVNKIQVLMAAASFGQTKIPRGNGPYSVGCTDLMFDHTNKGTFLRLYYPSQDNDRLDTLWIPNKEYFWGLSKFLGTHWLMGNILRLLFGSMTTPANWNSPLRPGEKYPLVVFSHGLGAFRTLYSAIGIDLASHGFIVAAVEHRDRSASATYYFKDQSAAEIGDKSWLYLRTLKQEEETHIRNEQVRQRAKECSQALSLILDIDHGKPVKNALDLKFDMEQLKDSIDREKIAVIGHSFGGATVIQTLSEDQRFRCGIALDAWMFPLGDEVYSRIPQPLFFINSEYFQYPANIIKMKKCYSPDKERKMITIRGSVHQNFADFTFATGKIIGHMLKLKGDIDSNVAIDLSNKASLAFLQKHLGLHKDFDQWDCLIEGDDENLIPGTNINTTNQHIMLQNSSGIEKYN
PAFAH2 FP conf: PAFAH2 (human) inhibition, confirmed; shares compounds with PAFAH2 inh; recombinant PAFAH2, FP-rhodamine activity probe, fluorescence polarization; inhibition, % at 3.39 µM; 2,300 tested, 65% active; AID 493030;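 active means mean inhibition over three repeats above a set limit taken from the earlier primary screen, cut at about 30% in these data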;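 further: inhibitor blocks binding of rhodamine activity probe so polarization falls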
Of the large screens only hits and unclear results are named; the others gave an inactive call (follow-up assays come after a bar, where shown). Most compounds without a hit are left out; they make up all but 2.8% or so of the library.

COc1ccccc1/C=C/C(=O)OCC(=O)NC1CCS(=O)(=O)C1 (centres undefined)	none (no result: PME-1 primary, Fam108B counter)
O=C(COC(=O)C1CC1)Nc1ccc([N+](=O)[O-])cc1C(F)(F)F	PAFAH2 inh 53.0 (no result: Fam108B counter) | PAFAH2 FP conf 44.6
Cc1ccsc1C(=O)N(C)CC(=O)N(CC(C)C)c1c(N)n(CC(C)C)c(=O)[nH]c1=O	none
O=C(Nn1cnnc1)c1cc(-c2ccccn2)nc2ccccc12	none
Cc1cc(NS(=O)(=O)c2c(C)c(C)cc(C)c2C)no1	none
Cc1cccc(C)c1NC1=C(Cl)C(=O)OC1OC(=O)c1ccccc1 (centres undefined)	PAFAH2 inh 30.6 | PAFAH2 FP conf inactive
Cc1ccc(N2C(=O)CC(Sc3ccccc3C(=O)O)C2=O)cc1 (centres undefined)	PAFAH2 inh 91.9 | PAFAH2 FP conf inactive
c1ccc(Cc2nn3c(Cn4nnc5ccccc54)nnc3s2)cc1	none
CCN(CC)S(=O)(=O)c1ccc2c(c1)nc(CCC(=O)OCC(=O)Nc1cc(OC)cc(OC)c1)n2C	PAFAH2 inh 52.4 | PAFAH2 FP conf 36.4
COc1ccc(NC(=O)/C(Cl)=C(/Cl)S(=O)(=O)Cc2ccccc2)cn1	PAFAH2 inh 41.0 (no result: PME-1 primary, Fam108B counter, pPAFAH FP inh) | PAFAH2 FP conf inactive
CC(C)(C)C(=O)O/N=C1\CCS(=O)(=O)c2sccc21	PAFAH2 inh 40.6 | PAFAH2 FP conf 34.0
COC(=O)[C@]1(C)N[C@H](c2ccc(-c3ccccc3)cc2)[C@@H]2C(=O)N(C)C(=O)[C@@H]21	none
O=C(NCCc1ccc(C(F)(F)F)cc1)C1CCC(=O)N(CCc2cccc(F)c2)C1 (centres undefined)	none
CN(C)c1ccc(/C=C/C(=O)c2ccccc2)cc1[N+](=O)[O-]	none
COc1ccc(/C=C/C(=O)OCC(=O)N(C)CC(=O)Nc2ccc(C)cc2)c(OC)c1	none (no result: PME-1 primary, Fam108B counter)
O=C(/C=C/c1ccccc1)C1C(=O)c2ccccc2C1=O	none
CC1C(=O)N2CCCc3cc(NC(=O)c4ccccc4C(F)(F)F)cc1c32 (centres undefined)	none
Cc1noc(NS(=O)(=O)c2ccc(NC(=O)C34CC5CC(C3)CC(n3cnc(Cl)n3)(C5)C4)cc2)c1C	none
O=C(COC(=O)c1ccc(Cl)nc1)NCc1ccc(F)cc1	none (no result: PME-1 primary, Fam108B counter)
O=C(O)C1CSC(c2ccco2)N1 (centres undefined)	PAFAH2 inh 31.8 | PAFAH2 FP conf inactive
Cc1ccc(CN2C(=O)CSC2c2ccccc2F)cc1 (centres undefined)	none
CCOC(=O)C1=CNS(=O)(=O)NC1c1ccc(Br)cc1F (centres undefined)	none (no result: PME-1 primary, Fam108B counter)
CCCCn1c(N)c(N(CC(C)C)C(=O)c2cccc(S(=O)(=O)N3CCN(C)CC3)c2)c(=O)[nH]c1=O	none
NS(=O)(=O)c1cc(C(=O)N2CCNC(=O)C2)ccc1Cl	none
COc1ccc(C(=O)Nc2nnc(S(=O)(=O)N3CCOCC3)s2)cc1	none
Cn1cnnc1SCC(=O)Nc1sc2c(c1C(N)=O)CCC2	PAFAH2 inh 37.8, pPAFAH FP inh 34.4 | PAFAH2 FP conf inactive
Cc1cc(=O)[nH]c(SCC(=O)N2CCCC(C)C2)n1 (centres undefined)	none
Cc1c(C)c2c(OCC(=O)Nc3cccnc3)cc3c(c2oc1=O)CCC(C)(C)O3	PAFAH2 inh 33.3 | PAFAH2 FP conf inactive
COc1ccccc1-c1c(C)oc2c(CN3CCCCC3C)c(O)ccc2c1=O (centres undefined)	none
O=C(COC(=O)/C=C/c1cccc(Cl)c1)NC1CCCC1	PAFAH2 inh 74.0 (no result: Fam108B counter) | PAFAH2 FP conf 65.6
COc1ccc(C(=O)OCC(=O)c2ccccc2)cc1S(=O)(=O)N1CCOCC1	PAFAH2 inh 52.4 | PAFAH2 FP conf 40.4
Cc1c(C)c2c(OCC(=O)NCC(C)C)cc3c(c2oc1=O)CCC(C)(C)O3	PAFAH2 inh 71.8 (no result: PME-1 primary, Fam108B counter, pPAFAH FP inh) | PAFAH2 FP conf 51.7
NC(=O)N(N)c1nc(N2CCCC2)nc(N2CCCC2)n1	none (no result: Fam108B counter)
CCN(CC)S(=O)(=O)c1cccc(-n2c(O)c(C=Nc3ccccc3C(=O)O)c3ccccc3c2=O)c1	PAFAH2 inh 88.9 | PAFAH2 FP conf 73.1
C=CCNc1nc(C(=O)OCC(=O)Nc2cccc(SC)c2)cs1	PAFAH2 inh 61.6 (no result: PME-1 primary, Fam108B counter, pPAFAH FP inh) | PAFAH2 FP conf 51.1
COC/C=C/C1=CC2=CC(=O)C(C)(OC(=O)c3cnc4ccccc4n3)C(=O)C2=CN1C1CC1 (centres undefined)	none
